Laboratory results taken from the supplement of paper PMC8728848.
This excerpt belongs to a sample that is enriched for the strongest signals.

Assays:
Experiment in all cases: glycan array binding signal (z-score within array); higher = stronger binding
Conditions in all cases: glycan notation: IUPAC condensed, linker removed
[1] = target: Fuc(a1-2)Gal(b1-3)GlcNAc(b1-2)Man(a1-3)[Fuc(a1-2)Gal(b1-3)GlcNAc(b1-2)Man(a1-6)]Man(b1-4)GlcNAc(b1-4)[Fuc(a1-6)]GlcNAc
In short: (§1)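 Glycan array data came from 3228 arrays in the Consortium for Functional Glycomics database, and only arrays with an available protein sequence were kept. Glycan names were put into IUPAC-condensed notation, and columns mapping to the same glycan were averaged. The binding signal is a within-array Z-score, averaged across arrays of one protein sequence run at different concentrations or buffers and across linkers. A negative Z-score can be read as non-binding.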

[2] = target: Fuc(a1-2)Gal(b1-4)Fuc(a1-3)]GlcNAc(b1-2)Man(a1-3)[Fuc(a1-2)Gal(b1-4)[Fuc(a1-3)]GlcNAc(b1-2)Man(a1-6)]Man(b1-4)GlcNAc(b1-4)GlcNAc
In short: as §1

[3] = target: Fuc(a1-2)Gal(b1-4)Glc6S
In short: as §1

[4] = target: Fuc(a1-2)Gal(b1-4)GlcNAc
In short: as §1

[5] = target: Fuc(a1-2)Gal(b1-4)GlcNAc(b1-2)Man(a1-3)[Fuc(a1-2)Gal(b1-4)GlcNAc(b1-2)Man(a1-6)]Man(b1-4)GlcNAc(b1-4)[Fuc(a1-6)]GlcNAc
In short: as §1

[6] = target: Fuc(a1-2)Gal(b1-4)GlcNAc(b1-6)GalNAc
In short: as §1

[7] = target: Fuc(a1-2)Gal(b1-4)[Fuc(a1-3)]GlcNAc(b1-3)GalNAc
In short: as §1

[8] = target: Fuc(a1-2)Gal3S(b1-4)GlcNAc
In short: as §1

[9] = target: Fuc(a1-2)[Gal(a1-3)]Gal(b1-3)GlcNAc(b1-3)GalNAc
In short: as §1

[10] = target: Fuc(a1-2)[Gal(a1-3)]Gal(b1-4)GlcNAc(b1-2)Man(a1-3)[Fuc(a1-2)[Gal(a1-3)]Gal(b1-4)GlcNAc(b1-2)Man(a1-6)]Man(b1-4)GlcNAc(b1-4)[Fuc(a1-6)]GlcNAc
In short: as §1

[11] = target: Fuc(a1-2)[GalNAc(a1-3)]Gal(b1-3)GlcNAc(b1-2)Man(a1-3)[Fuc(a1-2)[GalNAc(a1-3)]Gal(b1-3)GlcNAc(b1-2)Man(a1-6)]Man(b1-4)GlcNAc(b1-4)[Fuc(a1-6)]GlcNAc
In short: as §1

[12] = target: Fuc(a1-2)[GalNAc(a1-3)]Gal(b1-4)GlcNAc(b1-2)Man(a1-3)[Fuc(a1-2)[GalNAc(a1-3)]Gal(b1-4)GlcNAc(b1-2)Man(a1-6)]Man(b1-4)GlcNAc(b1-4)[Fuc(a1-6)]GlcNAc
In short: as §1

[13] = target: Fuc(a1-2)[GalNAc(a1-3)]Gal(b1-4)GlcNAc(b1-3)Gal(b1-4)GlcNAc(b1-3)Gal(b1-4)GlcNAc
In short: as §1

[14] = target: Fuc(a1-2)[GalNAc(a1-3)]Gal(b1-4)[Fuc(a1-3)]GlcNAc(b1-3)GalNAc
In short: as §1

[15] = target: Fuc(a1-3)[Gal(b1-4)]GlcNAc(b1-2)Man(a1-3)[Fuc(a1-3)[Gal(b1-4)]GlcNAc(b1-2)Man(a1-6)]Man(b1-4)GlcNAc(b1-4)GlcNAc
In short: as §1

[16] = target: Fuc(a1-3)[GalNAc(b1-4)]GlcNAc6S
In short: as §1

[17] = target: Gal(a1-2)Gal
In short: as §1

[18] = target: Gal(a1-3)Gal(b1-4)[Fuc(a1-3)]GlcNAc
In short: as §1

[19] = target: Gal(b1-3)Gal
In short: as §1

[20] = target: Gal(b1-3)GalNAc(b1-3)Gal
In short: as §1

[21] = target: Gal(b1-3)GalNAc(b1-3)Gal(a1-4)Gal(b1-4)Glc
In short: as §1

[22] = target: Gal(b1-3)GlcNAc(a1-3)Gal(b1-4)GlcNAc
In short: as §1

[23] = target: Gal(b1-3)GlcNAc(b1-3)Gal(b1-4)GlcNAc(b1-2)[Gal(b1-3)GlcNAc(b1-3)Gal(b1-4)GlcNAc(b1-6)]Man(a1-6)[Gal(b1-3)GlcNAc(b1-3)Gal(b1-4)GlcNAc(b1-2)Man(a1-3)]Man(b1-4)GlcNAc(b1-4)[Fuc(a1-6)]GlcNAc
In short: as §1

[24] = target: Gal(b1-3)[Fuc(a1-4)]GlcNAc(b1-6)GalNAc
In short: as §1

[25] = target: Gal(b1-3)[Neu5Ac(a2-6)]GlcNAc(b1-4)Gal(b1-4)Glc
In short: as §1

[26] = target: Gal(b1-4)Glc
In short: as §1

[27] = target: Gal(b1-4)GlcNAc
In short: as §1

[28] = target: Gal(b1-4)GlcNAc(b1-2)Man(a1-3)[GlcNAc(b1-4)][Gal(b1-4)GlcNAc(b1-2)Man(a1-6)]Man(b1-4)GlcNAc(b1-4)GlcNAc
In short: as §1

[29] = target: Gal(b1-4)GlcNAc(b1-3)Gal(b1-3)GalNAc
In short: as §1

[30] = target: Gal3S(b1-4)Glc6S
In short: as §1

B1: Epa8 (Candida glabrata) (protein)
chain: MGSSHHHHHHSSGLVPRGSHMASSRALSDYPLGCSPLLGTKLTPGLSMELYEYPLDNHGIGPHCWDPAYLNPEYPRTGFESHKLIGTAQNVMSLNFEHRTQDCHVEFSNLPASFNFPDQITLTNFTMLLYGYFKPKESGRYRFHMEADDLLLMNLGAGNAFDCCAHEATRNNLGDYIAYDIWAGTRKDVEVFLEKEVFYPLRLFFNNRDGRAALDFSYYLNGATEPGTDIPELLFSLPDGESCPAYI
glycan array binding signal (z-score) [1]: 0.141 | glycan array binding signal (z-score) [2]: 4.2 | glycan array binding signal (z-score) [3]: 0.004 | glycan array binding signal (z-score) [4]: -0.45 | glycan array binding signal (z-score) [5]: -0.33 | glycan array binding signal (z-score) [6]: 0.724 | glycan array binding signal (z-score) [7]: 2.63 | glycan array binding signal (z-score) [8]: -0.437 | glycan array binding signal (z-score) [9]: 0.166 | glycan array binding signal (z-score) [10]: 0.03 | glycan array binding signal (z-score) [11]: 0.09 | glycan array binding signal (z-score) [12]: 0.443 | glycan array binding signal (z-score) [13]: 0.493 | glycan array binding signal (z-score) [14]: 3.16 | glycan array binding signal (z-score) [15]: -0.093 | glycan array binding signal (z-score) [16]: -0.401 | glycan array binding signal (z-score) [17]: -0.54 | glycan array binding signal (z-score) [18]: -0.506 | glycan array binding signal (z-score) [19]: 0.171 | glycan array binding signal (z-score) [20]: -0.026 | glycan array binding signal (z-score) [21]: 0.394 | glycan array binding signal (z-score) [22]: 1.57 | glycan array binding signal (z-score) [23]: 2.13 | glycan array binding signal (z-score) [24]: 2.52 | glycan array binding signal (z-score) [25]: -0.392 | glycan array binding signal (z-score) [26]: -1.15 | glycan array binding signal (z-score) [27]: -0.292 | glycan array binding signal (z-score) [28]: -1.47 | glycan array binding signal (z-score) [29]: -1.06 | glycan array binding signal (z-score) [30]: 0.684
